# Inconclusive results are not listed. A call without a number means that no potency is given here. Activity calls are given as the source filed them. Calls follow the shape of the dose curve; as a rule, active = well fitted cell-killing curve with a large enough effect; inconclusive = small, poorly fitted or top-dose-only effect; inactive = flat fitted curve, though single readings scatter.
# Experiment: Cell Viability - LYMP2-021 (AID 974);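 also: compound exposure lasts 24 hours at 37 °C; nearly all actives have a fitted effect of over 55% in size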
# Settings: LYMP2-021 lymphoblastoid cells viability; series mostly up to 92.2 µM
# From the text: NIH Chemical Genomics Center [NCGC]
# NIH Molecular Libraries Screening Centers Network [MLSCN]
# National Institutes of Environmental Health Sciences [NIEHS]
# National Toxicology Program [NTP]
# We have developed a 1536-well cell-based assay for quantitative high throughput screening (qHTS) against a number of cell lines to determine in vitro cytotoxicity of small molecules. This particular assay uses a human lymphoblastoid cell line (LYMP2-021) purchased from Coriell Institute for Medical Research.
# NCGC Assay Protocol Summary:
# The CellTiter-Glo luminescent cell viability assay (Promega) is a homogeneous method to measure the number of viable cells in culture. The end point readout of this assay is based on quantitation of intracellular ATP, an indicator of metabolic activity, using the luciferase reaction. Luciferase catalyzes the oxidation of beetle Luciferin to oxyluciferin and light in the presence of ATP. The luminescent signal is proportional to amount of ATP present.
# Using the CellTiter-Glo luminescent cell viability assay, the amount of cellular ATP was measured in the lymphoblastoid cell line with complete culture medium following compound treatment for 24 hours. The assay was performed in opaque white Kalypsys 1536-well plates. In the screen, tetraoctylammonium bromide was used as positive control. Library compounds were measured for their ability to cause acute toxicity in the cell line, as reflected by a decrease in intracellular ATP levels, in a concentration-dependent manner. […] AC50 values were determined from concentration-response data modeled with the standard Hill equation.
# qHTS protocol for CellTiter Glo lymphoblastoid cellular assay
# [Step] [Parameter] [Value] [Description]
# 1. Reagent; 5 uL; 2500 lymphoblastoid cells/well
# 2. Time; 5 hr; 37 C incubation
# 4. Controls; 23 nL; Tetraoctylammonium bromide 6.4pM to 92 uM
# 5. Time; 24 hr; 37 C incubation
# 6. Reagent; 5 uL; CellTiter Glo reagent
# 7. Time; 30 min; Room Temperature
# 8. Detection; Luminescence; Viewlux plate reader
# Keywords: cell viability, cytotoxicity, lymphoblastoid cell line, luminescence, NTPHTS, NTPHTS_NCGC, NIEHS, DSSTox, MLSMR, MLSCN, NIH Roadmap, qHTS, NCGC
row,SMILES,Potency
1,C=C(C)C(=O)OCCCCCC,inactive
2,CCOCCOCC,inactive
3,CC(C)(C)c1ccc(OCC2CO2)cc1 (stereo not given),inactive
4,CC#N,inactive
5,c1ccc2c(c1)Oc1ccccc1S2,inactive
6,C=CCCCCCC,inactive
7,Cc1ccc(C#N)cc1,inactive
8,CCCCOCCOCCSC#N,inactive
9,Cc1ccc([N+](=O)[O-])c(N)c1,inactive
10,CNC(=O)N(c1ccccc1)c1ccccc1,inactive
11,CCCCC(CC)COC(=O)CCCCC(=O)OCC(CC)CCCC (stereo not given),inactive
12,O=C(O[C@@H](C(=O)O)[C@@H](OC(=O)c1ccccc1)C(=O)O)c1ccccc1,inactive
13,C=Cc1ccc(C=C)cc1,inactive
14,Nc1cccc([N+](=O)[O-])c1,inactive
15,CCCCCCCN,inactive
16,ClCCl,inactive
17,CCN(CC)c1cccc(O)c1,inactive
18,c1ccc(Oc2ccccc2)cc1,inactive
19,OC(CCl)CCl,inactive
20,COc1ccc(N=[N+]([O-])c2ccc(OC)cc2)cc1,inactive

row,SMILES,Potency
1,O=C(O)c1ccccc1C(=O)O,inactive
2,Cc1c(N)cccc1[N+](=O)[O-],inactive
3,O=C(O)c1ccc(Cl)cc1Cl,inactive
4,CC(C)(C)OCC1CO1 (stereo not given),inactive
5,Nc1ccc([N+](=O)[O-])c(N)c1,inactive
6,CCCCCCC(=O)O,inactive
7,CSCCC=O,inactive
8,CCCCC(C=O)CC (stereo not given),inactive
9,CC(=O)c1cccc([N+](=O)[O-])c1,inactive
10,Cc1cccc2cccnc12,inactive
11,CCCCCCCCN,inactive
12,COC(=O)c1ccccc1,inactive
13,Cc1cc(C2(c3cc(C)c(O)cc3C)OS(=O)(=O)c3ccccc32)c(C)cc1O,inactive
14,CC(C)(O)C(=O)O,inactive
15,CCCC(C)CO (stereo not given),inactive
16,CCc1ccccc1,inactive
17,Cc1cscn1,inactive
18,O=CNc1ccccc1,inactive
19,C=Cc1ccccc1C=C,inactive
20,CCC(C)(C)C(=O)O,inactive
